Data taken from PubChem BioAssay (Tox21).
Values without a mark were called inactive. Results filed as inconclusive are left out. Where a call stands in place of a potency, no number is given. Activity calls are given as the source filed them. Unless noted, the call rests on the fitted dose curve.

Experiments:
[1] = qHTS assay to identify small molecule antagonists of the sonic hedgehog signaling (Shh) pathway (AID 1259369); further: nearly all actives have a fitted effect of over 45% in size; further: potency means the concentration at half of the fitted maximal effect
Procedure, shortened: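 Antagonist mode: compound added to 3T3 Gli1-Luc cells followed by conditioned-medium stimulation, 24 h at 37 C, 5% CO2. Inhibition taken as loss of Gli1-driven luciferase luminescence.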

[2] = qHTS assay to identify small molecule agonists of the androgen receptor (AR) signaling pathway in the presence of an antagonist - cell viability counter screen (AID 1259379; active means well fitted curve in the direction sought with a large enough effect in the repeat runs; an effect the other way counts as inactive or inconclusive;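 further: MDA-kb2 human breast cancer cells carrying an MMTV luciferase reporter; series mostly up to about 92 µM; nearly all actives have a fitted effect of over 25% in size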)
Procedure, shortened: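 Cytotoxicity counter-screen run in the same wells as the nilutamide-challenged (3.0 µM final) AR agonist assay in MDA-kb2 cells. Compounds tested at 15 concentrations for 16 h, 37 °C without CO2; CellTiter-Fluor fluorescence read.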

[3] = qHTS assay to identify small molecule agonists of the estrogen receptor beta (ER-beta) signaling pathway - cell viability counter screen (AID 1259380; active means well fitted curve in the direction sought with a large enough effect in the repeat runs; an effect the other way counts as inactive or inconclusive; further: nearly all actives have a fitted effect of over 30% in size; further: potency means the concentration at half of the fitted maximal effect)
Procedure, shortened: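 Cell viability counter screen: CellTiter-Glo luminescence (30 min, room temperature) measured in the same wells as the beta-lactamase readout, after 16 hr compound exposure at 37C of ER-beta-bla HEK293T cells in 2% charcoal-stripped FBS medium.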

[4] = biological target: Androgen receptor (Homo sapiens) (UniProt P10275); assay: qHTS assay to identify small molecule agonists of the androgen receptor (AR) signaling pathway in the presence of an antagonist (AID 1259381); further: nearly all actives have a fitted effect of over 15% in size
Procedure, shortened: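 Agonist-mode confirmation run against 3.0 uM final nilutamide: compounds titrated at 15 concentrations onto MDA-kb2 MMTV-luciferase reporter cells. Luminescence measured with ONE-Glo following 16 hr incubation, 37C, 0% CO2.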

[5] = qHTS assay to identify small molecule agonists or antagonists of the thyroid stimulating hormone receptor (TSHR) signaling pathway - wild type cell line counter screen (AID 1259384)
Procedure, shortened: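 Counter screen in untransfected Hek293: compounds (15-point titration, triplicate) plus phosphodiesterase inhibitor Ro20-1724 added after 18 h plating; 30 min RT. Intracellular cAMP via competitive d2/cryptate immunoassay, 1 h incubation.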

[6] = biological target: Thyrotropin receptor (Homo sapiens) (UniProt P16473); assay: qHTS assay to identify small molecule antagonists of the thyroid stimulating hormone receptor (TSHR) signaling pathway (AID 1259385); further: nearly all actives have a fitted effect of over 20% in size
Procedure, shortened: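 Antagonist mode: compound-treated TSHR-expressing HEK293 cells were stimulated with 1.5 ng/mL TSH (final) in presence of Ro20-1724 for 30 min at RT. HTRF cAMP detection after 1 h; each compound tested at 15 concentrations, triplicate.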

[7] = qHTS assay to identify small molecule agonists of the estrogen receptor alpha (ER-alpha) signaling pathway in the presence of an antagonist - cell viability counter screen (AID 1259386; active means well fitted curve in the direction sought with a large enough effect in the repeat runs; an effect the other way counts as inactive or inconclusive; further: series mostly up to about 92 µM; nearly all actives have a fitted effect of over 30% in size)
Procedure, shortened: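 Compounds tested at 15 concentrations for 22 h at 37C alongside 10.0nM (final) ICI-182,780 antagonist, in VM7Luc4E2 cells grown in phenol red-free, charcoal-stripped medium. Viability read by CellTiter-Fluor fluorescence after 1 h reagent incubation.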

[8] = biological target: Progesterone receptor (Homo sapiens) (UniProt P06401); assay: qHTS assay to identify small molecule agonists of the progesterone receptor (PR) signaling pathway (AID 1346784); further: nearly all actives have a fitted effect of over 30% in size
Procedure, shortened: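 Fluorescence from LiveBLAzer B/G FRET substrate cleavage (2 hr, RT) reported PR activation in PR-UAS-bla HEK 293T cells treated 16 hr at 37C/5% CO2 with compounds; medium contained 2% charcoal-stripped FBS.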

[9] = biological target: Progesterone receptor (Homo sapiens) (UniProt P06401); assay: qHTS assay to identify small molecule antagonists of the progesterone receptor (PR) signaling pathway (AID 1346795; active means well fitted inhibition curve with a large enough effect in the signal ratio in the repeat runs, not every such curve was filed as active; the % refers to the signal ratio)
Procedure, shortened: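 Fluorescence intensity measured 2 hr after adding beta-lactamase FRET substrate to PR-UAS-bla HEK293T cells that had been co-treated 16 hr with compound and 1 nM R5020 (final concentration) in 2% charcoal-stripped FBS.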

[10] = qHTS assay to identify small molecule antagonists of the progesterone receptor (PR) signaling pathway - cell viability counter screen (AID 1346798; active means well fitted curve in the direction sought with a large enough effect in the repeat runs; an effect the other way counts as inactive or inconclusive; further: series mostly up to about 92 µM; nearly all actives have a fitted effect of over 50% in size)
Procedure, shortened: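 CellTiter-Glo luminescence; PR-UAS-bla HEK293T, 3,000 cells/well; compound + R5020, 16 hr, 37C/5% CO2; 30 min RT before read.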

[11] = qHTS assay to identify small molecule agonists of the progesterone receptor (PR) signaling pathway - cell viability counter screen (AID 1346799); further: nearly all actives have a fitted effect of over 45% in size
Procedure, shortened: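 In parallel with the beta-lactamase readout, cytotoxicity toward PR-UAS-bla HEK293T cells was measured by CellTiter-Glo luminescence following 16 hr compound incubation in 2% charcoal-stripped FBS medium.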

[12] = qHTS assay to identify small molecule antagonists of the TGF-beta/Smad signaling pathway - cell viability counter screen (AID 1346824; active means well fitted curve in the direction sought with a large enough effect in the repeat runs; an effect the other way counts as inactive or inconclusive; further: nearly all actives have a fitted effect of over 50% in size)
Procedure, shortened: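 Cytotoxicity counter-screen run in the same wells as the beta-lactamase Smad reporter read: CellTiter-Glo luminescence after 30 min at room temperature. HEK 293T SBE-bla cells had 5 hr compound exposure at 37 C with TGF-beta1 (0.25 ng/mL stock).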

[13] = qHTS assay to identify small molecule agonists of the TGF-beta/Smad signaling pathway (AID 1346859; active means well fitted activation curve with a large enough effect in the signal ratio in the repeat runs, not every such curve was filed as active; the % refers to the signal ratio; further: series mostly up to about 77 µM)
Procedure, shortened: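 After overnight seeding, SBE-bla HEK 293T cells are dosed with compounds in DMSO and kept 5 hr at 37 C, 5% CO2. LiveBLAzer-type FRET substrate is then applied for 2 hr at room temperature.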

[14] = biological target: Thyrotropin-releasing hormone receptor (Homo sapiens) (UniProt P34981); assay: qHTS assay to identify small molecule antagonists of the thyrotropin-releasing hormone receptor (TRHR) signaling pathway (AID 1346877; active means well fitted inhibition curve with a large enough effect in the repeat runs, not every such curve was filed as active; further: series mostly up to about 51 µM)
Procedure, shortened: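 Antagonist mode: after a 5 min room-temperature compound exposure, cells were stimulated with 1 nM (final) TRH. Dye-loaded TRHR-HEK293 cells were used, and calcium-dependent fluorescence was followed for 3 min, with 15-point titrations run in triplicate.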

[15] = biological target: Thyrotropin-releasing hormone receptor (Homo sapiens) (UniProt P34981); assay: qHTS assay to identify small molecule agonists of the thyrotropin-releasing hormone receptor (TRHR) signaling pathway (AID 1346891);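 further: HEK293 cells expressing TRHR with calcium dye readout; series mostly up to about 58 µM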
Procedure, shortened: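 Compounds were tested as agonists at 15 concentrations, in triplicate, on TRHR-Hek293 cells; calcium-sensitive dye fluorescence was recorded for 3 min following addition.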

[16] = biological target: Estrogen receptor beta (Homo sapiens) (UniProt Q92731); assay: qHTS assay to identify small molecule agonists of the estrogen receptor beta (ER-beta) signaling pathway (AID 1259377; active means well fitted activation curve with a large enough effect in the signal ratio in the repeat runs, not every such curve was filed as active; the % refers to the signal ratio)
Procedure, shortened: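 qHTS in ER-beta-UAS-bla HEK293T cells: 6 hr settling, then 16 hr compound at 37C, then LiveBLAzer substrate 2 h at RT before fluorescence reading.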

[17] = qHTS assay to identify small molecule antagonists of the estrogen receptor beta (ER-beta) signaling pathway - cell viability counter screen (AID 1259382; active means well fitted curve in the direction sought with a large enough effect in the repeat runs; an effect the other way counts as inactive or inconclusive;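 further: HEK293T cells carrying ER-beta-UAS-bla reporter stimulated with estradiol; series mostly up to about 92 µM; nearly all actives have a fitted effect of over 55% in size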)
Procedure, shortened: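 Cytotoxicity was measured in the same wells by CellTiter-Glo luminescence after 30 min at room temperature. Cells were ER-beta-bla HEK293T in charcoal-stripped serum, given compound together with 1 nM E2 and incubated 16 h at 37C.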

[18] = biological target: Estrogen receptor (Homo sapiens) (UniProt P03372); assay: qHTS assay to identify small molecule agonists of the estrogen receptor alpha (ER-alpha) signaling pathway in the presence of an antagonist (AID 1259383); further: top concentration of the series differs between compounds; nearly all actives have a fitted effect of over 15% in size
Procedure, shortened: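 Agonist-mode confirmation run in the presence of 10.0nM (final) ICI-182,780 antagonist. The reporter was ERE-driven luciferase in VM7Luc4E2 cells, grown in charcoal-stripped serum. Cells were exposed to 15-concentration compound series for 22hr, then ONE-Glo luminescence was read.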

[19] = qHTS assay to identify small molecule agonists of the TGF-beta/Smad signaling pathway - cell viability counter screen (AID 1346829; active means well fitted curve in the direction sought with a large enough effect in the repeat runs; an effect the other way counts as inactive or inconclusive; further: top concentration of the series differs between compounds; nearly all actives have a fitted effect of over 45% in size)
Procedure, shortened: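 Tox21 qHTS format: SBE-bla HEK 293T cells treated with DMSO-dissolved compounds for 5 hr; CellTiter-Glo luminescence after 30 min at room temperature.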

Chain of Estrogen receptor (Homo sapiens) (P03372 whole entry, looked up): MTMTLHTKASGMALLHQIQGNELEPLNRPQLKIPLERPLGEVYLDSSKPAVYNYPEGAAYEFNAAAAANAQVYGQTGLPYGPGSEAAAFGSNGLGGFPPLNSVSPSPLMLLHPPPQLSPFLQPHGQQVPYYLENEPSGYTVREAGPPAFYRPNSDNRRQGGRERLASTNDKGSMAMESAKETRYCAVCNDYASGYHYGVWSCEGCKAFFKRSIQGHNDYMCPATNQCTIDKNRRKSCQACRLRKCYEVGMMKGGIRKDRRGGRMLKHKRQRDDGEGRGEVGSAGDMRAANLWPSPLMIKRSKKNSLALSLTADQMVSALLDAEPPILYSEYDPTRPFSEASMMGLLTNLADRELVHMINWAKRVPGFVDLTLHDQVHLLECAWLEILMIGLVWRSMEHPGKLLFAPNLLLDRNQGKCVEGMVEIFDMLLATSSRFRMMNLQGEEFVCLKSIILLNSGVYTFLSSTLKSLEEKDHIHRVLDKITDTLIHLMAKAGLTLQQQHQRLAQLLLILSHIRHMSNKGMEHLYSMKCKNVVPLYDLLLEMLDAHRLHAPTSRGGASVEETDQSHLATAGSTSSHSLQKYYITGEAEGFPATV
Chain of Thyrotropin receptor (Homo sapiens) (P16473 whole entry, looked up): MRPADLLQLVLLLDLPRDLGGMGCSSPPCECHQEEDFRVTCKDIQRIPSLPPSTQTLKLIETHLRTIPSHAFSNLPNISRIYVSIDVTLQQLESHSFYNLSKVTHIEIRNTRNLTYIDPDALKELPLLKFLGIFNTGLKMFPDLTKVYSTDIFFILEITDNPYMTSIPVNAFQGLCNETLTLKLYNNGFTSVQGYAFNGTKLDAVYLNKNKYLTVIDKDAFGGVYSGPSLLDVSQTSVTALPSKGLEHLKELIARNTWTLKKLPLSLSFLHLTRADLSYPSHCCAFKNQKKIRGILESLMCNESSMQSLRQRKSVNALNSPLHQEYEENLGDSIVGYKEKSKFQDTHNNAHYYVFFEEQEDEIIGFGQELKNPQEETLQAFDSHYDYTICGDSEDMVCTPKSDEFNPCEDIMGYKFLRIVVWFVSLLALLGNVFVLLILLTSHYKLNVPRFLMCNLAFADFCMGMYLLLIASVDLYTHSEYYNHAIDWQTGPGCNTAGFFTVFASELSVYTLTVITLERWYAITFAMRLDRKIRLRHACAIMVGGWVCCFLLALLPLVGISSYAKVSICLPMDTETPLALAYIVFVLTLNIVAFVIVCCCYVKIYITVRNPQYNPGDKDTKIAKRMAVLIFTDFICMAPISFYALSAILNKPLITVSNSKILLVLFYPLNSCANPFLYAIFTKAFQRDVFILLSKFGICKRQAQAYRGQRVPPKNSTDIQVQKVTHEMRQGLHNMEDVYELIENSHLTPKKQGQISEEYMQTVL
Chain of Progesterone receptor (Homo sapiens) (P06401 whole entry, looked up): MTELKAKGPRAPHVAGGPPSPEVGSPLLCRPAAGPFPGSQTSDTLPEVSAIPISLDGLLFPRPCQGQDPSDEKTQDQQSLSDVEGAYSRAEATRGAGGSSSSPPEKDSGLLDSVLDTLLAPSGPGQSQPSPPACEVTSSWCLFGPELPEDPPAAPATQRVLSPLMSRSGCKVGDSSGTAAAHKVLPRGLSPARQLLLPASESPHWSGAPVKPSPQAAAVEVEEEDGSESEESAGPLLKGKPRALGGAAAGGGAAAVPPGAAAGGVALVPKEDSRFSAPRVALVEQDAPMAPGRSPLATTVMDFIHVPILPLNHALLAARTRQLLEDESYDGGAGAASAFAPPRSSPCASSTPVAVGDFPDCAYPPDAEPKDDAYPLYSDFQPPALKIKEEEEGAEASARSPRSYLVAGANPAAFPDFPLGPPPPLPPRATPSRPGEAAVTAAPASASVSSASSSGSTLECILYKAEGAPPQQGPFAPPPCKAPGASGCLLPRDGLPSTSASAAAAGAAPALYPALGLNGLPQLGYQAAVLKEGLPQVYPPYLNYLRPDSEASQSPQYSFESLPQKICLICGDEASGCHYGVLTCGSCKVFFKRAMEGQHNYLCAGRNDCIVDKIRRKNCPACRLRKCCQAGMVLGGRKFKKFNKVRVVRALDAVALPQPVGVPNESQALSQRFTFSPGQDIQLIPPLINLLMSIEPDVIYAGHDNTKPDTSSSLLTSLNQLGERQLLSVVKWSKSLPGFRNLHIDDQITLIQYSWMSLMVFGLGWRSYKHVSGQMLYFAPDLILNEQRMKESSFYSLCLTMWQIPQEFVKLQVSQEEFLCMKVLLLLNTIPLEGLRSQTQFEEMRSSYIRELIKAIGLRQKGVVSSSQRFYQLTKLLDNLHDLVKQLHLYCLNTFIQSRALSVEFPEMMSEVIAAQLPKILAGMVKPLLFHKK
Chain of Thyrotropin-releasing hormone receptor (Homo sapiens) (P34981 whole entry, looked up): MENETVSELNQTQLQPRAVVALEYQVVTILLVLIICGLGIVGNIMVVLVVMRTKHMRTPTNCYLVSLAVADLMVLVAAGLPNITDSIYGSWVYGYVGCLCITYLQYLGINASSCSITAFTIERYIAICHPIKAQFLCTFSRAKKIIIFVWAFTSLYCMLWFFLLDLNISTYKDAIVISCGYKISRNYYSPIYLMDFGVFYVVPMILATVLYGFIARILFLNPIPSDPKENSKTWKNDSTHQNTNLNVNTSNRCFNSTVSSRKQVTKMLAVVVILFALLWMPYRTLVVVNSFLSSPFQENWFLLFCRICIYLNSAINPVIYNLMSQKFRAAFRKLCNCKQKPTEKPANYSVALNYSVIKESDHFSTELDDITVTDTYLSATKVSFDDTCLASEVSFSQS
Chain of Estrogen receptor beta (Homo sapiens) (Q92731 whole entry, looked up): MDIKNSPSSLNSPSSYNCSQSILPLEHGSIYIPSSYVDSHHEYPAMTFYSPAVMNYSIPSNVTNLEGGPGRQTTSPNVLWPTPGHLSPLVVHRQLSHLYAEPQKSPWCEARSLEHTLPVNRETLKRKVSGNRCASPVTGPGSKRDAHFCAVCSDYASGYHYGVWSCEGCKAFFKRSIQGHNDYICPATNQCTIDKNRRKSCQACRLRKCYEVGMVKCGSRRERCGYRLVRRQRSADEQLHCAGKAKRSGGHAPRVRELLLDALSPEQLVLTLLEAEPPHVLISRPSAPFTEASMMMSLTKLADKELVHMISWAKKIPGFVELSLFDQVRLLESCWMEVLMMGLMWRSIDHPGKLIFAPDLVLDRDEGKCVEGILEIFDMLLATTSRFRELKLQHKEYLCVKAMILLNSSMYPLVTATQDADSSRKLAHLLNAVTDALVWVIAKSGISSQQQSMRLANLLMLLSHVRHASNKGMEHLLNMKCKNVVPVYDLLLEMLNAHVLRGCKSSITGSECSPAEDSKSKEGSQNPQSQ
Chain of Androgen receptor (Homo sapiens) (P10275 whole entry, looked up): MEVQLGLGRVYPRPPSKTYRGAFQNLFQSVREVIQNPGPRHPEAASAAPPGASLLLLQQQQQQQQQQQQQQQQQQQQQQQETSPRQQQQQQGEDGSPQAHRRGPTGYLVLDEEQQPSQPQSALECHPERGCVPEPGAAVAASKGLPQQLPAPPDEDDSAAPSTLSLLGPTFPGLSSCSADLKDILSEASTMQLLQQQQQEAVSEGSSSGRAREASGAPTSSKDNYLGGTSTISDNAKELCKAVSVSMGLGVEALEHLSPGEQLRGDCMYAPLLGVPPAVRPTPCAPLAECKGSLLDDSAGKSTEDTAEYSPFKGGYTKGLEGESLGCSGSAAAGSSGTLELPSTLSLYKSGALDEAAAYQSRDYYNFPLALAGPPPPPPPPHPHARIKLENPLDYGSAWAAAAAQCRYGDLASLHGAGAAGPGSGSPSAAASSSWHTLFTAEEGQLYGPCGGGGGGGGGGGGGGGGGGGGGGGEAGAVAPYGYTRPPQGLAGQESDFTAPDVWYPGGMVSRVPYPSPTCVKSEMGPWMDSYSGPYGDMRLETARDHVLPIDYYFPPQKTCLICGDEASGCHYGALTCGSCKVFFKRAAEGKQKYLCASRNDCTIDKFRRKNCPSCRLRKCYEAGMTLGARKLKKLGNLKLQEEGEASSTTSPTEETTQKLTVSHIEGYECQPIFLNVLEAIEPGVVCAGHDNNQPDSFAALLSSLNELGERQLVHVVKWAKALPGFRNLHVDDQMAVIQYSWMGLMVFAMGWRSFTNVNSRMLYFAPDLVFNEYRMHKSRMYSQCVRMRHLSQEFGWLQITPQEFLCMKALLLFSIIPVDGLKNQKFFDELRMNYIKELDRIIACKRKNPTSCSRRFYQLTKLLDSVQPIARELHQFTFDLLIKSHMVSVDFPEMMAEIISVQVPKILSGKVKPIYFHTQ

SMILES | Potency [1] | Potency [2] | Potency [3] | Potency [4] | outcome [5] | outcome [6] | Potency [7] | Potency [8] | Potency [9] | Potency [10] | Potency [11] | outcome [12] | outcome [13] | outcome [14] | Potency [15] | Potency [16] | outcome [17] | outcome [18] | outcome [19]
Cc1nc2ccc(CN(C)c3ccc(C(=O)N[C@@H](CCC(=O)O)C(=O)O)s3)cc2c(=O)[nH]1 | inactive | inactive | 0.15 µM (active) | inactive | inactive | inactive | inactive | inactive | inactive | inactive | inactive | inactive | inactive | inactive | inactive |  |  |  | 
CCN(Cc1ccccc1)c1ccccc1 | 48 µM (active) |  |  | inactive | inactive |  | inactive |  | inactive |  |  | inactive | inactive | inactive | inactive | inactive | inactive | inactive | 
CC1=NS(=O)(=O)c2cc(Cl)ccc2N1 | inactive | inactive | inactive |  | inactive | inactive | inactive | inactive | inactive | inactive | inactive | inactive | inactive |  |  |  | inactive | inactive | inactive
Nc1ccn([C@@H]2O[C@H](CO)[C@@H](O)C2(F)F)c(=O)n1 | inactive | inactive |  |  | inactive | inactive | inactive |  | inactive | inactive | inactive | inactive | inactive |  |  | inactive | inactive | inactive | 
CN(C)C(=O)Oc1ccc[n+](C)c1 | inactive | inactive | inactive |  | inactive | inactive | inactive | inactive | inactive | inactive | inactive | inactive | inactive |  |  |  | inactive | inactive | inactive
C=COC(=O)C(C)(CC)CCC(C)C (centres undefined) | inactive |  | inactive |  |  |  | inactive | inactive | inactive | inactive | inactive | inactive | inactive | inactive | inactive | inactive | inactive | inactive | inactive
CCN1C=CN(C)C1C (centres undefined) | inactive | inactive | inactive |  | inactive | inactive | inactive | inactive | inactive | inactive | inactive | inactive | inactive | inactive | inactive |  | inactive | inactive | inactive
O=C(O)CNC(=O)c1ccccc1 | inactive | inactive |  |  | inactive | inactive | inactive | inactive | inactive | inactive | inactive | inactive | inactive | inactive | inactive | inactive | inactive |  | 
FB(F)F | inactive | inactive | inactive |  | inactive | inactive | inactive | inactive | inactive | inactive | inactive | inactive | inactive | inactive | inactive |  | inactive | inactive | inactive
